Data on 10 molecules can be found in PubChem BioAssay AID1053127 (Broad Institute, 2014).

Molecules are shown by their SMILES. Measured potencies and affinities stand elsewhere. Activity calls are given as the source filed them.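 How the source made its calls: active means compounds whose fitted curve of lowered CTGF expression reaches half effect within a set concentration limit; inconclusive means flat moderate drop in CTGF, or unreliable curve fit; inactive means the rest.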

This experiment in a line: CTGF mRNA reduction under YAP1 overexpression, dose response, mechanism study for YAP1 pathway inhibitor project, DLD1 cells, RT-qPCR, cherry-pick (AID 1053127). Conditions: DLD1 YAP1-overexpressing, 24 h; series mostly up to 26 µM.
Regarding `COc1cccc(-c2ccc([C@H]3[C@H](CO)N4CCCCN(C(=O)Cc5ccncc5)C[C@@H]34)cc2)c1`, the call was inactive.
With `COc1cccc(-c2ccc([C@@H]3[C@H]4CN(C(=O)Cc5ccncc5)CCCCN4[C@H]3CO)cc2)c1`, the result was inactive.
Take `O=C(Cc1ccncc1)N1CCCCN2[C@@H](CO)[C@H](c3ccc(C#Cc4ccccc4F)cc3)[C@@H]2C1`: the result was inactive.
With `O=C(Cc1ccncc1)N1CCCCN2[C@@H](CO)[C@@H](c3ccc(C#Cc4ccccc4F)cc3)[C@@H]2C1`, the molecule was classed as inactive.
Next, `COc1cccc(-c2ccc([C@@H]3[C@H](CO)N4CCCCN(C(=O)Cc5ccncc5)C[C@@H]34)cc2)c1`: “inactive”.
As to `O=C(Cc1ccncc1)N1CCCCN2[C@H](CO)[C@H](c3ccc(C#Cc4ccccc4F)cc3)[C@H]2C1`, the molecule was called inactive.
Take `COc1cccc(-c2ccc([C@H]3[C@@H](CO)N4CCCCN(C(=O)Cc5ccncc5)C[C@@H]34)cc2)c1`: the outcome was inactive.
`COc1cccc(-c2ccc([C@H]3[C@@H](CO)N4CCCCN(C(=O)Cc5ccncc5)C[C@H]34)cc2)c1`: the result was inactive.
`O=C(Cc1ccncc1)N1CCCCN2[C@H](C1)[C@@H](c1ccc(C#Cc3ccccc3F)cc1)[C@@H]2CO`: the molecule was called inactive.
Regarding `COc1cccc(-c2ccc([C@@H]3[C@@H](CO)N4CCCCN(C(=O)Cc5ccncc5)C[C@H]34)cc2)c1`, the molecule was classed as inactive.
